# Measured values from PubChem BioAssay AID686979 (National Center for Advancing Translational Sciences (NCATS), 2013).
# About 50,000 (12%) of roughly 420,000 compounds were called active. Not shown: some 26% with an inconclusive outcome. What follows is part of a selection rich in actives, with near analogues and random picks from the rest. Values without a mark were called inactive. Calls come from the whole dose curve; as a rule, active = well fitted inhibition curve with a large enough effect; inconclusive = small, poorly fitted or top-dose-only effect; inactive = flat fitted curve, though single readings scatter.
# Assay: qHTS for Inhibitors of human tyrosyl-DNA phosphodiesterase 1 (TDP1): qHTS in cells in presence of CPT; note: nearly all actives have a fitted effect of over 55% in size
# Conditions: chicken DT40 Tdp1-/-;hTDP1 cells + 20 nM CPT, ATP luminescence, 48 h; series mostly up to 46.2 µM; activity change, negative = growth inhibition: at the top concentration
# How it was run: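 Cell growth measured by CellTiter-Glo luminescence after a minimum 48 h, 37 C compound exposure with 20 nM CPT in Tdp1-knockout DT40 cells stably expressing hTDP1, seeded 400/well; qHTS titration format.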
# % is set by controls: 0 for no effect and ±100 for the full control effect; potency is the fitted concentration of half-maximal effect.
Structure (SMILES),"activity change, negative = growth inhibition",Potency
CN(C)CCNC(=O)Nc1cccc(Cl)c1Cl,-13.2%,–
CCOC(=O)c1c(C)oc2cc(Br)c(OCC(N)=O)cc12,-7.14%,–
CNC[C@H](CC1CCCCC1)NC[C@H](NCCC1CCCC1)[C@H](C)O,–,16.4 µM (active)
O=C(Nc1ccccc1N1CCCCC1)c1ccc2nccnc2c1,–,20.6 µM (active)
CCC(C(=O)Nc1ccc(C(C)C)cc1)c1ccccc1 (configuration not stated),-1.5%,–
CCN(CC)S(=O)(=O)c1ccc(Cl)c(C(=O)NCCN2CCOCC2)c1,10.4%,–
CCCOC1CCCN(Cc2cn(C)nc2-c2ccccc2F)C1 (configuration not stated),17%,–
O=C(c1ccc(F)c(S(=O)(=O)N2CCOCC2)c1)N(CCc1ccccc1)Cc1ccccc1,–,14.6 µM (active)
COC(=O)COc1cccc2c(=O)n(CC(=O)NCCc3ccc(OC)c(OC)c3)ccc12,1.3%,–
Cc1cc(-c2ccnc(-n3ncc(C(=O)NCCc4ccncc4)c3C)n2)c(C)s1,-1.95% [at 9.04 µM],–
CN(C)CCN=c1cc(-c2ccccc2)oc2ccc(Cl)cc12,1.27%,–
Cc1ccc(S(=O)(=O)N2C[C@H]3C(=O)C[C@@H](c4cccc5ccccc45)N(S(=O)(=O)c4ccc(C)cc4)[C@H]3C[C@H]2c2ccc(Cl)cc2)cc1,1.73%,–
COc1cccc(CNCCc2c[nH]c3ccccc23)c1OCc1ccccc1F,–,10.3 µM (active)
CCS(=O)(=O)Nc1cc(C(=O)OC)ccc1C(=O)OC,-16.4%,–
Clc1ccc(-c2nc3ccccn3c2CN2CCSCC2)cc1,–,29.1 µM (active)
COc1ccc(CCNC(=O)COc2ccc3c(c2)OCO3)cc1,-12.7%,–
CCOC(=O)CC1C(=O)NCCN1C(=O)COc1ccc(Br)cc1C (configuration not stated),-4.21%,–
Cc1cnc(NC(=O)CSc2nnc(-c3ccccc3)n2Cc2ccccc2)s1,-13.7%,–
CCN1CCN(CC(=O)Nc2sc3c(c2C#N)CCC3)CC1,-19.1%,–
O=C(NCc1ccc(F)cc1)C1CCN(C(=O)Nc2ccc(F)cc2)CC1,7.91%,–
CCCCSc1[nH]c(=O)c(C(=O)OCC)cc1C#N,-15.2%,–
COc1ccc(NC(=O)N2CCCn3nc(C)cc32)cc1OC,9.85%,–
O=C(c1cnn(-c2ccc(Cl)cc2)c1)c1ccccc1O,-19.7%,–
COc1ccc(Cl)cc1NC(=O)c1sc2nc3c(cc2c1N)CN(C)CC3,–,23.1 µM (active)
O=Nc1c(O)cc(O)c2ccccc12,2.19%,–
COc1ccc(NC(=O)COC(=O)c2ccc(NS(=O)(=O)/C=C/c3ccccc3)cc2)cc1,15.2%,–

Structure (SMILES),"activity change, negative = growth inhibition",Potency
O=C(Nc1ccc(Br)cc1)c1cccc(NC(=O)C2C3CC4OC(=O)C2C4C3)c1 (configuration not stated),-28.6%,–
COc1ccc(-c2ccc(CCC(=O)O)n2-c2ccc(O)cc2)cc1,-13.8%,–
Cc1ccc(C(=O)Nc2nc(-c3ccccc3)ns2)cc1,3.18%,–
CC1CCN(C(=O)CCNC(=O)c2ccccc2)CC1,-0.49%,–
O=C(c1ccc2c(c1)N(Cc1ccc(F)cc1)C(=O)c1ccccc1S2(=O)=O)N1CCN(c2ccccn2)CC1,–,14.6 µM (active)
C=CCNC(=S)NNc1ncnc2sc3c(c12)CC(C)(C)OC3,–,4.61 µM (active)
CC1=NNC(=O)C1CCC(=O)N/N=C\c1ccc(Cl)c(Cl)c1 (configuration not stated),1.5%,–
Cc1cc(C)cc(NC(=O)COC(=O)c2cc(C)oc2C)c1,-3.46%,–
COc1ccc(CCNC(=O)COC(=O)Cc2cc(OC)c(OC)c(OC)c2)cc1,-2.97%,–
Cc1cc(NC(=O)c2ccc(F)cc2)ccc1NC(=O)c1ccco1,-1.79%,–
COc1ccc(N2C(=O)NC(NS(=O)(=O)c3ccc(Cl)cc3)(C(F)(F)F)C2=O)cc1 (configuration not stated),4.4%,–
CCOC(=O)[C@]12CCC=C1N(Cc1ccccc1)C(=O)[C@H](CC(=O)N1CCCC1)C2,-15.5%,–
CC(=O)NC1=NN(C(C)=O)C(C)(c2ccc(Cl)s2)S1 (configuration not stated),–,6.51 µM (active)
O=C(c1ccc2c(c1)N(Cc1ccccc1)C(=O)c1ccccc1S2(=O)=O)N1CCCC1,–,11.6 µM (active)
O=[N+]([O-])c1cc(S(=O)(=O)NCCc2ccccn2)ccc1Cl,-4.48%,–
CCN1C(=O)C(=O)N(CC(=O)Nc2cc(C)ccc2C)C1=O,-3.8%,–
Cc1ccsc1C(=O)NNC(=O)COc1ccc(Br)cc1,-25.4%,–
Cc1ccc(/C=C2\SC(=S)N(CCC(=O)Nc3ccc(O)cc3)C2=O)cc1,12%,–
COc1ccccc1/C=N/Nc1nc(C)c(C(C)=O)s1,-19.1%,–
COc1cccc(NC(=O)C(=O)NCC(c2ccc3c(c2)OCO3)N2CCN(C)CC2)c1 (configuration not stated),-23.2%,–
O=C(CCn1nnc2ccccc2c1=O)N[C@@H](Cc1c[nH]c2ccccc12)C(=O)O,14.2%,–
CCCCn1c(N)c(N(CC(C)C)C(=O)C2CSC3(C)CCC(=O)N23)c(=O)[nH]c1=O (configuration not stated),-2.75%,–
CN(C)C(=O)c1cccc(-c2cnc3c(NC=O)cc(-c4ccc(F)cc4)cn23)c1,–,6.51 µM (active)
O=C(c1ccc(F)cc1)N1CCC(C(=O)N2CCN(S(=O)(=O)c3ccccc3Br)CC2)CC1,-22.5%,–
O=C(COC(=O)c1ccccc1OCCOc1ccccc1)Nc1cccc(Br)c1,-12%,–
CC(=O)N1CCc2cc(S(=O)(=O)NC3CCCCC3)ccc21,-29.4%,–
